Assay outcomes as filed in PubChem.
Sampled rows, rich in hits. Any-hit rate of the full collection: about 19%.
RORg inh: qHTS for inhibitors of ROR gamma transcriptional activity. Drosophila S2 Gal4-RORgamma UAS-luciferase reporter, 20 h. hit rate 5.4% among 310,000. Nuclear receptor ROR-gamma (Mus musculus), P51450. Potency, µM (doses to about 53.6 µM), without a hit: at the top dose activity change, negative = inhibition, most hits filed as inhibitors; further: nearly all actives have a fitted effect of over 60% in size
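Luciferase reporter read in Schneider cells carrying Gal4-RORγ (mouse) and UAS-Photinus luciferase; cells given compound 1 h before 700 uM copper sulfate induction, then incubated 20 h at ambient temperature.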
Gal4-VP16 FLuc: VP16 counterscreen qHTS for inhibitors of ROR gamma transcriptional activity. Drosophila S2 Gal4-VP16 UAS-luciferase, luminescence, 20 h. Potency, µM (highest dose often 53.6 µM), for inactives: at the top dose activity, negative = inhibition, most hits filed as inhibitors. hit rate 3.5% among 310,000. AID 2546, 2010;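 further: Gal4-VP16 expression switched on by copper sulfate through the metallothionein promoter; nearly all actives have a fitted effect of over 50% in size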
TDP1 block: qHTS Assay for Inhibitors of Tyrosyl-DNA Phosphodiesterase (TDP1). Tyrosyl-DNA phosphodiesterase 1 (Homo sapiens), Q9NUW8. recombinant TDP1, AlphaScreen DNA substrate cleavage. Potency, µM (highest dose often 130 µM), without a hit: top-dose activity change, negative = inhibition, hits mostly inhibitors. hit rate 0.28% among 350,000. AID 485290, 2010; further: nearly all actives have a fitted effect of over 40% in size
Target sequence (Q9NUW8 whole entry, looked up): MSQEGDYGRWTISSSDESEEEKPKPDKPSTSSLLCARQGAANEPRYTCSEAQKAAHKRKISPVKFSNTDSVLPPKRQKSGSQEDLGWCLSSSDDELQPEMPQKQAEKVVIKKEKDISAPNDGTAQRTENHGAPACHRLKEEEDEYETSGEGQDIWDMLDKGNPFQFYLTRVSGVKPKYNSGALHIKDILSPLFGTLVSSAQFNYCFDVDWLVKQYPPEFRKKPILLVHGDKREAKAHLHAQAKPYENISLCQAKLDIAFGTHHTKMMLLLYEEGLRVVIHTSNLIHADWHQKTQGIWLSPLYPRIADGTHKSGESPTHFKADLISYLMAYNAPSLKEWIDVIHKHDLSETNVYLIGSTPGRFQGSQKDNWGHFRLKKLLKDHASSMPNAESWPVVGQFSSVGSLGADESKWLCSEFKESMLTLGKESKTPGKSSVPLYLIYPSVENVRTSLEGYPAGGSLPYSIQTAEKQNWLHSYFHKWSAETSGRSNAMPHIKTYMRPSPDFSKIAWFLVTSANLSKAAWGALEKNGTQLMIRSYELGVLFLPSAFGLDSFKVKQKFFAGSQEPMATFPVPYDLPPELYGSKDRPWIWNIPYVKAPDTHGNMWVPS
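Compounds were preincubated with Tdp1 (1 nM final) for 15 min at room temperature before substrate (15 nM final) started a 5 min reaction; beads (10 ug/ml final) were then added for 10 min before AlphaScreen detection.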
TDP1 cell noCPT: qHTS for Inhibitors of human tyrosyl-DNA phosphodiesterase 1 (TDP1): qHTS in cells in absence of CPT | AID 686978, 2013 | Potency, µM (titrated, usually from 46.2 µM), without a hit: at the highest dose activity change, negative = growth inhibition, most hits filed as inhibitors | DT40 Tdp1-/- hTDP1 cells, no CPT, ATP luminescence, 48 h | hit rate 15% among 420,000; further: nearly all actives have a fitted effect of over 55% in size
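Readout: luminescence from CellTiter-Glo after 30 min in the dark at RT. Cells: DT40 Tdp1-/- with stable hTDP1, 400/well. Exposure: compounds alone, ≥48 hr, 37 °C.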
TDP1 cell CPT: qHTS for Inhibitors of human tyrosyl-DNA phosphodiesterase 1 (TDP1): qHTS in cells in presence of CPT | chicken DT40 Tdp1-/-;hTDP1 cells + 20 nM CPT, ATP luminescence, 48 h | Potency, µM (top dose mostly 46.2 µM), for the others: at the top dose activity change, negative = growth inhibition, usual class: inhibitors | hit rate 12% among 420,000 | AID 686979, 2013; further: nearly all actives have a fitted effect of over 55% in size
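Chicken DT40 Tdp1-/- cells complemented with human TDP1, 400 cells/well, exposed to compounds plus 20 nM camptothecin for at least 48 h at 37 C; viability read as ATP content by CellTiter-Glo luminescence.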
* marks the source's active call; other numbers are inactive results; ? = inconclusive; · = no result shown; ! = repeats disagree; [ ] = remark or other dose. The call rests on the fitted dose curve; in most records, active means well fitted curve in the direction sought with a large enough effect; inconclusive means small, poorly fitted or top-dose-only effect, or another doubt; inactive means no such curve, though single readings can be large; an effect the other way counts as inactive or inconclusive. On the % scale 0 is the no-effect control and ±100 the full control effect; potency means the concentration at half of the fitted maximal effect.

SMILES	RORg inh	Gal4-VP16 FLuc	TDP1 block	TDP1 cell noCPT	TDP1 cell CPT
O=C(O)CSc1nnc(-c2ccccc2O)n1Cc1ccccc1	1.8%	0.4%	-2.9%	1.8%	3.1%
CCN(CC)CCn1c(=S)[nH]c2cc(C(=O)NCc3ccccc3)ccc2c1=O	·	·	·	-28.2%	-13.6%
CCN(CC(=O)Nc1ccccc1C(F)(F)F)C(=O)c1ccc(-n2nc(C)c(CCC(=O)OC)c2C)cc1	·	·	·	20.6µM*	?
Cn1cnnc1SCC(=O)c1ccc2c(c1)OCO2	-3.6%	-0.8%	-5.3%	-6.5%	15.8%
O=C(Nc1ccncc1)C1CC(=O)N(c2ccccc2)C1 (configuration not stated)	·	·	·	-5.4%	-12.4%
CSc1ccc(NC(=O)C2(C)CCN2C(=O)c2cc(C)n(C)n2)cc1 (configuration not stated)	·	·	·	20.6µM*	?
COc1ccccc1NC(=O)CCCC(=O)OCC(=O)c1ccc(F)cc1	-19.9%	-9.7%	0.3%	3.3%	-24.6%
Cc1ccc(S(=O)(=O)N2CCCC(C(=O)NCc3cccnc3)C2)cc1Cl (configuration not stated)	?	-6.3%	-4.1%	?	-25.3%
Oc1ccc(C(c2nnnn2CCc2ccccc2)N2CCN(c3nc4ccccc4s3)CC2)cc1 (configuration not stated)	33.3%	-2.3%	·	13µM*	16.4µM*
COc1ccc(CN(C)CC2CCCN(CCc3ccc(F)cc3)C2)cc1OC (configuration not stated)	-16.0%	-6.3%	3.9%	23.1µM*	16.4µM*
COc1ccc(OC)c(C(=O)CC2(O)C(=O)N(Cc3ccccc3C)c3ccccc32)c1 (configuration not stated)	·	·	·	5.8µM*	16.4µM*
CN1CCN(c2cc(CNC[C@H]3O[C@@H](n4cnc5c(=O)[nH]c(N)nc54)[C@H](O)[C@@H]3O)ccc2F)CC1	·	·	·	13.5%	-8.7%
CC(C)CCn1c(=O)c2sccc2n2c(CCCC(=O)NCc3ccc(F)cc3)nnc12	·	·	7.7%	?	18.4µM*
CCCOc1ccc(/C(O)=C2/C(=O)C(=O)N(CCN(CC)CC)C2c2ccncc2)cc1 (configuration not stated)	-22.7%	1.4%	-3.1%	·	·
COC(=O)c1ccc(NC(=O)COC(=O)C2=NN(c3ccccc3)C(=O)CC2)cc1	·	·	2.4%	4.6%	6.1%
COc1ccccc1CNc1ncnc2c1c(-c1ccccc1)cn2-c1cccc(C)c1	·	·	0.0%	-101.6%	?
CC(C)CN(C(=O)c1ccco1)c1nc2ccccc2s1	-2.6%	3.5%	·	?	-14.9%
COCCCNCCCOc1ccc(C(C)(C)c2ccccc2)cc1	-8.4%	-3.9%	0.0%	18.4µM*	?
CC1CCN(C(=O)c2[nH]cnc2C(=O)NCC(=O)OC(C)(C)C)CC1	-14.6%	-5.5%	·	-24.3%	5.0%
CC1(C(=O)NC2CCCCCC2)CCN1C(=O)Cc1ccc(-c2ccccc2)cc1 (configuration not stated)	·	·	·	14.6µM*	?
Cn1c(=O)c2c(nc(N3CCN(c4ccc([N+](=O)[O-])cc4)CC3)n2C)n(C)c1=O	27.2%	1.4%	5.1%	18.4µM*	-20.5%
Nc1ccc(S(N)(=O)=O)cc1N	-14.9%	-5.9%	6.0%	-10.5%	-2.0%
CCOC(=O)C1CCN(C(c2cccnc2)c2c(NC(=O)c3ccco3)sc(C)c2C)CC1 (configuration not stated)	18.5%	5.9%	10.0%	1.84µM*	1.64µM*
CCc1n[nH]c2c1/C(=N\O)CC(c1ccccc1)C2 (configuration not stated)	1.1%	-10.4%	6.2%	23.1µM*	?
O=C(N/N=C(\Cc1ncc[nH]1)c1ccccc1)c1ccccc1	11.2µM*	-9.0%[10 µM]	0.0%	·	·
SMILES	RORg inh	Gal4-VP16 FLuc	TDP1 block	TDP1 cell noCPT	TDP1 cell CPT
CCCN(CCC)CC(O)COc1ccc([N+](=O)[O-])cc1 (configuration not stated)	36.1%	-2.5%	-2.0%	?	2.8%
CC1(C(=O)Nc2cnc3ccccc3c2)CCN1CCc1ccccc1 (configuration not stated)	·	·	·	18.4µM*	?
CCOC(=O)c1cnc2c(Cl)cccc2c1NCCCN1CCOCC1	0.8%	-1.1%	·	?	?
C=CCNc1nc2c(c(=O)n(C)c(=O)n2C)n1Cc1ccc(F)cc1	?	7.08µM*	0.0%	6.51µM*	2.31µM*
COc1cccc(C(c2nnnn2CCc2ccccc2)N2CCN(c3ccccc3)CC2)c1OC (configuration not stated)	5.4%	13.9%	2.5%	?	?
COc1ccc(-c2cc(C(=O)NCCc3ccccc3)no2)cc1OC	17.9%	-9.2%	-7.2%	-13.7%	-23.0%
Clc1cccc(N2CCN(c3nc4ccccc4n4nnnc34)CC2)c1	·	·	-2.5%	?	?
CC(=O)OC[C@@H]1O[C@@H](O/N=C2/C[C@@H](O)[C@@H](O)[C@@H]3[C@@H]4C(=O)N(c5cccc(Oc6ccccc6)c5)C(=O)[C@H]4CC[C@H]23)[C@H](OC(C)=O)[C@H](OC(C)=O)[C@@H]1OC(C)=O	1.0%[10 µM]	-2.7%[10 µM]	4.8%[21 µM]	·	·
COc1ccccc1CNC(=O)c1ccc2c(c1)N(Cc1ccc(C)cc1)CCS2	·	·	6.4%	?	16.4µM*
CC(C)c1nc(SCC(=O)NC2CCCC2)c2ccccc2n1	-1.4%	-11.0%	0.1%	?	-25.8%
CN(Cc1ccco1)C(=O)c1c[nH]c2ccc(S(=O)(=O)Nc3ccc4c(c3)OCCO4)cc2c1=O	?	-4.4%	5.3%	2.2%	-12.1%
Cc1nnc(SC(C)C(=O)NC2CCCCC2)[nH]c1=O (configuration not stated)	·	·	·	2.7%	-25.3%
CCc1c(C)sc(NC(=S)NC(C)C2CCCO2)c1C(=O)OC (configuration not stated)	15.8µM*	10µM*	10.3%	?	-7.2%
S=c1[nH]nc(COc2ccc(Cl)cc2)o1	6.31µM*	?	-1.0%	0.4%	-12.0%
COc1ccc(CCC(=O)N2CCN(S(=O)(=O)c3cccc(C(F)(F)F)c3)CC2)cc1OC	·	·	-0.2%[56.1 µM]	-24.3%	?
COCCN(C(=S)Nc1ccccc1OC)C(C)c1cccs1 (configuration not stated)	?	?	-1.4%	29.1µM*	23.1µM*
O=C(NCc1ccc2[nH]c3c(c2c1)CCCC3)N1CCOCC1	-1.2%	-1.1%	6.8%	·	·
CC(=O)c1c(C)[nH]c(C(=O)Nc2cccc(S(=O)(=O)N3CCCCC3)c2)c1C	·	·	6.0%	14.6µM*	?
Cc1ccc(N(C(=O)c2ccco2)C(C(=O)NC2CCCC2)c2cccnc2)cc1 (configuration not stated)	-5.0%	2.3%	0.9%	-29.7%	-17.0%
CN(C)S(=O)(=O)Oc1cccc(C(=O)Nc2ccc([N+](=O)[O-])cc2)c1	61.0%	5.2%	0.0%	8.2µM*	?
